TbPYK inhibitor: blocks Trypanosoma brucei pyruvate kinase; TbPYK enzyme, Kinase-Glo Plus ATP luminescence, 45 min; Potency, µM (doses to about 76.8 µM), for the others: at the top dose activity, negative = inhibition, actives largely listed as inhibitors; actives 0.12% (n = 410,000); note: potency is the fitted concentration of half-maximal effect; % is set by controls: 0 for no effect and ±100 for the full control effect; nearly all actives have a fitted effect of over 50% in size
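Activity of T. brucei pyruvate kinase was followed by Kinase-Glo Plus luminescence after the enzyme reacted 45 min at room temperature with 130 uM ADP (final) and substrate. Test compounds were added before ADP at multiple concentrations.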
Giardia FBPA inh: blocks Giardia fructose-bisphosphate aldolase activity | actives 0.71% (n = 290,000) | Potency, µM (titrated, usually from 59.6 µM), for inactives: at the top dose activity, negative = inhibition, usual class: inhibitors | A8B2U2 | purified Giardia FBPA; note: potency is the fitted concentration of half-maximal effect; % is set by controls: 0 for no effect and ±100 for the full control effect; nearly all actives have a fitted effect of over 55% in size
Target sequence (A8B2U2 whole entry, looked up): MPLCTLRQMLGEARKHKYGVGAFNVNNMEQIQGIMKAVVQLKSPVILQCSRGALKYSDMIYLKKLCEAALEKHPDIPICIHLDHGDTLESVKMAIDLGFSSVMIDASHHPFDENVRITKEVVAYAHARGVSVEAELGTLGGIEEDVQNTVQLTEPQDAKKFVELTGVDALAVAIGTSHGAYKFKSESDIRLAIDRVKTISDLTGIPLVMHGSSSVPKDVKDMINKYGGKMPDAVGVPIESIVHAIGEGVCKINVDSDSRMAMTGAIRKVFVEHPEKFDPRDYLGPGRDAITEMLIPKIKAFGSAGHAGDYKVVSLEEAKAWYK
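Giardia FBPA (40 nM reagent) was preincubated 10 min at RT with compound (up to 57.5 uM final), then substrate plus GAPDH/TPI/NAD/arsenate coupling system with diaphorase/resazurin was added; resorufin fluorescence (525/598 nm) was read after 20 min.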
Shiga toxin inh: blocks Shiga toxin action in Vero cells; inhibition, % at 38.7 µM; Vero cells, Shiga toxin protein synthesis inhibition reporter; actives 9.2% (n = 290,000); in the data active = inhibition mostly above about 28%, no sharp cut-off; inactive = mostly below about 43%; note: 0% is about no effect
LmPK inhibitor: LmPK (Leishmania mexicana) enzyme inhibition. Q27686. purified LmPK, Kinase-Glo ATP luminescence, 1 h. Potency, µM (top dose mostly 57.5 µM), for inactives: top-dose activity change, negative = inhibition, hits mostly inhibitors. actives 0.37% (n = 290,000). AID 1721; note: potency is the fitted concentration of half-maximal effect; % is set by controls: 0 for no effect and ±100 for the full control effect
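qHTS format; LmPK 0.1 nM; substrates PEP 0.5 mM and ADP 0.1 mM. One-hour room-temperature incubation, then coupled luciferase luminescence; 0.5 nM enzyme wells mark activation.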
RE007 growth inh: less growth of the S. pombe RE007 Vpr strain. S. pombe RE007 Vpr strain, BacTiter-Glo ATP luminescence, 24 h. Potency, µM (titrated, usually from 92.2 µM), for the others: top-dose activity change, negative = less growth, most hits filed as inhibitors. actives 0.21% (n = 360,000). AID 651644; active = well fitted falling curve with a large enough effect; inconclusive = small, poorly fitted or top-dose-only effect; inactive = no such curve, though single readings can be large or run the other way; note: potency is the fitted concentration of half-maximal effect; % is set by controls: 0 for no effect and ±100 for the full control effect; nearly all actives have a fitted effect of over 50% in size
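Fission yeast RE007 carrying one integrated HIV-1 vpr copy, seeded at OD 0.01 in PMG+AL medium with 23 nL pinned compound. Grown 24 h at 30 degrees; viability read by BacTiter-Glo luminescence after 5 min.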
Cycloheximide cs: affects cycloheximide protein synthesis inhibition readout, counter-screen; actives 12% (n = 300,000); cell reporter, cycloheximide protein synthesis inhibition counterscreen; max response, %; in the data active = max response mostly above about 13%, no sharp cut-off; inactive = mostly below about 14%; note: read at 38.3 µM for the half of the compounds with a filed dose; 0% is about no effect
Numbers without * were called inactive; ? = inconclusive; . = no result given; [ ] = another dose, or the depositor's remark. Shown is part of a subset that was picked to be rich in hits. Unless noted, calls come from the whole dose curve; as a rule, active = well fitted curve in the direction sought with a large enough effect; inconclusive = small, poorly fitted or top-dose-only effect, or another doubt; inactive = no such curve, though single readings can be large; an effect the other way counts as inactive or inconclusive.

SMILES	TbPYK inhibitor	Giardia FBPA inh	Shiga toxin inh	LmPK inhibitor	RE007 growth inh	Cycloheximide cs
Nc1ccc(S(=O)(=O)NC2(C(F)(F)F)NC(=O)N(c3cccc(Cl)c3)C2=O)cc1 (stereo not given)	2%	.	.	.	.	.
Cc1cccc(/C=C\c2nc3ccccc3c(=O)[nH]2)c1	-12%	5%	93*	-27%	-7%	70*
CCSCC1COC(c2cccn2Cc2ccc(C)cc2)=N1 (stereo not given)	-4%	1%	91	-6%	-9%	39*
COc1ccc(OCc2cc(C(=O)NC(C)c3csc(C)n3)no2)c(Cl)c1 (stereo not given)	1%	-7%	62*	8%	-6%	63*
Cc1c(C(=O)N(C)CCn2ccnc2C)oc2c(F)cccc12	-1%	-19%	-8	0%	-13%	-4
COC(=O)[C@@H](O)CC[C@@H](C)Cc1c(OC)c(OC)c(C)c(OC)c1OC	.	6%	.	.	.	.
Cc1cccc(C)c1OCc1cc(C(=O)N2CCN3CCCC3C2)no1 (stereo not given)	3%	.	44*	-7%	0%	19*
C=C1C[C@@H]2[C@H]3CCC4=CC(=O)C=C[C@]4(C)[C@@]3(F)[C@@H](O)C[C@]2(C)[C@]1(O)C(=O)COC(C)=O	2%	.	.	.	.	.
C/C(CC(=O)Nc1cccc(Cl)c1Cl)=N\NC(=O)c1ccccc1N	0%	-13%	112*	-1%	-10%	37*
Oc1ccc(-c2nc(-c3ccc(O)c(O)c3)cs2)cc1	-2%	?	94*	-21%	6%	23
CCOC(=O)c1oc2ccc(S(=O)(=O)n3nc(-c4cc(OC)cc(OC)c4)cc3N)cc2c1C	-11%	.	.	.	.	.
S=C(c1ccc(-c2cccc(Cl)c2)o1)N1CCOCC1	-29%	-6%	188*	7%	-15%	43*
O=S(=O)(c1cccc(Cl)c1)c1nnn2c1nc(NC1CCCC1)c1sccc12	3%	.	.	.	.	.
CCCc1cc(C(=O)Nc2ccc(C)cc2)no1	6%	3%	127*	-3%	-17%	34*
CSc1ccccc1OCc1cc(C(=O)N2CCN3CCCC3C2)no1 (stereo not given)	-13%	-1%	27	-1%	-17%	15*
C/C(=N\NC(=O)c1cc(O)ccc1O)c1cccc(NC(=O)c2cccc(Cl)c2)c1	-16%	.	71*	-6%	-16%	41*
C=CCN(CC=C)S(=O)(=O)c1ccc2nc(NC(=O)C(C)C)sc2c1	-11%	0%	-10	0%	-11%	-1
C=CCSC(=C(C#N)C#N)c1cc2c([nH]1)CCCC2	3%	-13%	3	4%	-19%	25*
Cc1cc(OCc2cc(C(=O)N(C)C3CCOCC3)no2)cc(C)c1Cl	-7%	-5%	126*	-4%	-1%	86*
CCn1cc(C2=NC(CCSC)CO2)c2ccccc21 (stereo not given)	1%	2%	43	8%	12%	18*
O=C(COC(=O)c1cccnc1SC(F)F)NC1CC1	-8%	.	.	.	6%	.
O=C(Nc1ccccn1)c1ccc([N+](=O)[O-])o1	-5%	-8%	65*	-15%	?	33*
Cc1ccc(-c2ccc(C(=O)O)o2)cc1Cl	-4%	24%	38	2%	31%	16*
CCc1ccc(CNC(=O)c2cccc(-n3cnc4cccnc43)c2C)cc1	4%[15.4 µM]	.	.	.	.	.
O=C1c2cccc3c(N4CCCCC4)ccc(c23)C(=O)N1c1cccc(O)c1	2%	4%	90*	0%	1%	61*
SMILES	TbPYK inhibitor	Giardia FBPA inh	Shiga toxin inh	LmPK inhibitor	RE007 growth inh	Cycloheximide cs
Cc1cccc(N2C(=O)CSC23C(=O)N(Cc2cccc(C(F)(F)F)c2)c2ccccc23)c1 (stereo not given)	1%	.	.	.	.	.
COC(=O)c1ccc2nc(-c3ccc(C)cc3)c(Cc3cccc(F)c3)n2c1	-1%	.	.	.	-28%	.
COc1ccc(CNc2ncnc3c2c(-c2ccccc2)cn3-c2ccccc2)cc1	2%	.	.	.	.	.
O=C(Nc1ccc(OCC(=O)N2CCOCC2)cc1)Nc1cccc(Cl)c1	-3%	-5%	39*	4%	77%	14*
Cc1ccc(SCCNC(=O)/C=C/c2cccc([N+](=O)[O-])c2)cc1	5%	-5%	-13	2%	-12%	-1
Cc1ccc(-n2nc(C(C)(C)C)cc2NC(=O)Nc2ccc(OCCN3CCOCC3)c3ccccc23)cc1	-5%	.	.	.	.	.
Cc1ccc(Cl)cc1N1CCN(CCCNc2ncnc3onc(-c4ccc(F)cc4)c23)CC1	1%	.	.	.	.	.
Cn1ncc([N+](=O)[O-])c1C(=O)Nc1ccc(-c2nc3ccccc3o2)cc1	3%	0%	41*	2%	-13%	24*
COc1ccc2nc(NC(=O)CNS(=O)(=O)c3cccs3)sc2c1	-5%	4%	10	6%	-1%	12
Cc1nn(Cc2ccccc2)c(Cl)c1/C=N/NC(=O)CNc1cccc(C(F)(F)F)c1	1%	0%	-7	3%	-1%	-1
CCOC(=O)c1[nH]c(C)c(CCC(=O)NCc2ccccc2Cl)c1C	2%	.	.	.	.	.
CCCCn1c(=O)[nH]c(=O)c2c(C(=O)OCC)cc(-c3cccs3)nc21	-2%	1%	-5	0%	-12%	-3
CCn1c(=O)c2c(n3c(=S)[nH]nc13)-c1ccccc1CC21CCCCC1	?	5%	-3	14µM*	0%	-6
O=C(O)c1ccc(-c2ccc(/C=c3/sc4nc5ccccc5n4c3=O)o2)cc1Cl	?	-2%	-5	9%	7%	-1
O=c1c2ccccc2nc(-c2ccccc2)n1Cc1ccccc1	4%	7%	83*	-1%	0%	22
N#C/C(=C/c1cc(Br)cs1)C(=O)NCC1CCCO1 (stereo not given)	-5%	.	-10	1%	-19%	5
COc1ccc2[nH]cc(C(=O)NCCc3ccccc3)c(=O)c2c1	2%	3%	28*	4%	5%	20
COC(=O)[C@@]1(Cc2ccccc2)[C@H]2c3cc(C(=O)N4CCCC4)n(C)c3C[C@H]2CN1C(=O)c1ccccc1	.	-2%	.	.	.	.
CCCc1cc(=O)n2[nH]c(NCc3ccccc3OC)nc2n1	-2%	.	.	.	.	.
O=C1CC(SCc2nc3ccccc3[nH]2)C(=O)N1c1ccc(Cl)cc1 (stereo not given)	-7%	-17%	-15	-1%	16µM*	2
CCSC1=NCCN1C(=O)Cc1ccc(-c2ccccc2)cc1	-10%	-2%	-6	-3%	?	8
O=C(NCCSCc1c(F)cccc1Cl)Nc1ccccc1	7%	0%	75*	2%	-9%	32*
Cc1cccc(C(=O)N2CCc3cc(CNC(=O)c4ccc(Br)o4)ccc32)c1	0%	.	.	.	.	.
CC(C)NC(=O)/C(C#N)=C/c1ccc2c(c1)OCCO2	2%	21%	85*	-5%	-7%	22*
O=C(COC(=O)c1ccc(Cl)s1)c1ccc[nH]1	-14%	0%	73*	2%	13%	27*
CCc1cc(C(=O)Nc2sc(C)c(CC)c2C#N)no1	-1%	.	.	.	.	.
